# Shown are actives, neighbours in structure and some others; about 17% of the full set was active somewhere.
# HepG2 tox = qHTS for Inhibitors of TGF-b: Cytotox Counterscreen | HepG2 CAGA-GFP viability, ATP luminescence, 18 h | Potency, µM (doses to about 46.1 µM), inactives show at the top dose activity change, negative = cytotoxicity, actives largely listed as cytotoxic | 410,000 compounds, 0.76% hits | AID 588856, 2011
#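 HepG2 CAGA-GFP cells (1000/well, DMEM with 1% FBS) received compound, then TGF-beta at 500 pg/mL final, and were incubated 18 hours at 37 degrees C. Viability was read by CellTiter-Glo luminescence. Media-only wells were set as complete cell-killing and DMSO as no toxicity.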
# TGFb inhibitor = qHTS for Inhibitors of TGF-b. HepG2 CAGA-GFP TGF-b/SMAD3 reporter, GFP fluorescence, 18 h; TGF-beta stimulated, 500 pg/mL final. 410,000 compounds, 1.2% hits. Potency, µM (doses to about 46.1 µM), for inactives: top-dose activity, negative = inhibition, most hits filed as inhibitors; note: % is set by controls: 0 for no effect and ±100 for the full control effect; nearly all actives have a fitted effect of over 65% in size
#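 HEPG2 CAGA-GFP cells (1000/well, DMEM with 1% FBS) were pre-incubated 2 h at 37 degrees C, given compound by pin tool, then stimulated with TGF-beta at 500 pg/mL final for 18 h before per-cell GFP fluorescence imaging.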
# DT40 TDP1 CPT = qHTS for Inhibitors of human tyrosyl-DNA phosphodiesterase 1 (TDP1): qHTS in cells in presence of CPT; chicken DT40 Tdp1-/-;hTDP1 cells + 20 nM CPT, ATP luminescence, 48 h; Potency, µM (top dose mostly 46.2 µM), inactives show at the top dose activity change, negative = growth inhibition, actives largely listed as inhibitors; 420,000 compounds, 12% hits; note: % is set by controls: 0 for no effect and ±100 for the full control effect; nearly all actives have a fitted effect of over 55% in size
#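 Cell growth measured by CellTiter-Glo luminescence after a minimum 48 h, 37 C compound exposure with 20 nM CPT in Tdp1-knockout DT40 cells stably expressing hTDP1, seeded 400/well; qHTS titration format.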
# DT40 TDP1 no CPT = qHTS for Inhibitors of human tyrosyl-DNA phosphodiesterase 1 (TDP1): qHTS in cells in absence of CPT; Potency, µM (highest dose often 46.2 µM), inactives show top-dose activity change, negative = growth inhibition, most hits filed as inhibitors; DT40 Tdp1-/- hTDP1 cells, no CPT, ATP luminescence, 48 h; 420,000 compounds, 15% hits; AID 686978, 2013; note: % is set by controls: 0 for no effect and ±100 for the full control effect; nearly all actives have a fitted effect of over 55% in size
#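 A cellular qHTS used chicken DT40 cells lacking endogenous Tdp1 but carrying stably transfected human TDP1. Compounds were applied without camptothecin, and cell growth kinetics were judged by ATP-dependent luminescence after ≥48 hr.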
# HT1080NT lethal = qHTS for induction of synthetic lethality in tumor cells producing 2HG: qHTS for the HT-1080-NT fibrosarcoma cell line | HT-1080-NT fibrosarcoma viability, CellTiter-Glo ATP luminescence, 48 h | Potency, µM (doses to about 46.1 µM), for inactives: at the highest dose activity, negative = less viability, hits mostly cytotoxic | 360,000 compounds, 1.6% hits;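 note: NT is the 2HG producing partner of a matched IDH1 knockdown line; 0% = DMSO-treated cells and -100% = media-only wells without cells; nearly all actives have a fitted effect of over 55% in size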
#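 Read-out is CellTiter-Glo luminescence after 10 minutes at room temperature, following 48 hours' compound treatment of HT-1080-NT cells (750 cells/well, RPMI, 5% FBS, 37 degrees C).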
# HT1080 IDH1KD tx = qHTS for induction of synthetic lethality in tumor cells producing 2HG: qHTS for the HT-1080-IDH1KD cell line | HT-1080 IDH1 knockdown viability, ATP luminescence, 48 h | Potency, µM (series often up to 46.1 µM), inactives show at the top dose activity, negative = toxicity, actives largely listed as cytotoxic | 360,000 compounds, 2% hits;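 note: 0% = DMSO wells and -100% = cell-free medium wells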
#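 After a 2 h attachment period, IDH1KD HT-1080 cells took pin-transferred compound for 48 h at 37 °C; ATP-based luminescence after 10 min room-temperature reagent incubation reported viability.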
# The depositor's hits bear a star; ? = inconclusive; · = not tested or not shown; [ ] = another dose, or the depositor's remark. Calls come from the whole dose curve; as a rule, active = well fitted curve in the direction sought with a large enough effect; inconclusive = small, poorly fitted or top-dose-only effect, or another doubt; inactive = no such curve, though single readings can be large; an effect the other way counts as inactive or inconclusive. Potency is the fitted concentration of half-maximal effect.
SMILES,HepG2 tox,TGFb inhibitor,DT40 TDP1 CPT,DT40 TDP1 no CPT,HT1080NT lethal,HT1080 IDH1KD tx
CCOc1ccc(CCNC(=O)CCS(=O)(=O)c2ccc(C)cc2)cc1OCC,-7%,-4%,-5%,-8%,1%,0%
COCCCn1c(=O)c2sccc2n(Cc2ccc(C)cc2)c1=O,13µM*,1%,?,-19%,2%,-2%
COc1cccc(NC(=O)N(Cc2cc3cc(C)cc(C)c3[nH]c2=O)CC2COCCO2)c1 (centres undefined),-22%,-9%,?,?,-17%,-20%
Cn1c(=O)[nH]c(=O)c2c1nc(CN1CCN(c3ccccc3F)CC1)n2Cc1ccc(F)cc1,-17%,-19%,-25%,-27%,·,·
Cc1cccc(/C=N/n2c(C)cc(C)c(C#N)c2=O)c1,12%,-20%,-2%,0%,-2%,9%
COCc1c(C(=O)N2CCC(N3CCCCC3)CC2)cnn1-c1ncc(C)c(-c2cccs2)n1,·,·,10%[9.04 µM],-7%,·,·
Cc1ccc(S(=O)(=O)C2CCN(c3nc(-c4cccs4)nc4ccccc34)CC2)cc1,·,·,11µM*,?,-1%,19%
Cc1nn(-c2ccccc2)c(C)c1CC(=O)NCC1Cc2cc(-c3cncnc3)ccc2O1 (centres undefined),·,·,7%[9.04 µM],-9%,·,·
CC(=O)c1ccc(NC(=O)CN2C(=O)NC3(CCc4ccccc43)C2=O)cc1 (centres undefined),-3%,5%,-11%,-18%,-13%,0%
CCOC(=O)c1c(-n2c(C)cc(C=O)c2C)sc2c1CCCC2,-31%,-17%,16µM*,?,-22%,?
CN(C)CCOC(=O)C1(c2ccccc2)CCCC1,-3%,-12%,-3%,-27%,0%,8%
CCOc1ccccc1-n1c(CN2CCN(C(=O)c3ccco3)CC2)nc2ccccc2c1=O,8%,18%,?,?,5.6µM*,10µM*
CCCCNc1c(-c2cccc(SC3CCCCC3)c2)nc2ccc(Cl)cn12,-15%,-10%,?,?,0%,-21%
CCOC(=O)Nc1cccc(OCC(=O)Nc2ccc(OC)cc2OC)c1,0%,-6%,?,9.2µM*,17%,-10%
COC(=O)N1C(=O)[C@](Cc2ccccc2)(c2ccccc2)N1C(=O)OC,-89%,?,13µM*,12µM*,0%,-2%
Cc1ccc(NC(=O)c2cncc(Br)c2)c(O)c1,-3%,2%,-18%,?,0%,1%
Cc1cc(NC(=O)CS(=O)(=O)c2cn(Cc3ccccc3Cl)c3ccccc23)no1,-26%,?,?,?,?,?
Oc1ccccc1N1CCN(c2ccc3ccccc3n2)CC1,-2%,1%,0%,-28%,-21%,-5%
CCOC(=O)C1(Cc2cccc(OC)c2)CCCN(C(=O)c2cc(C)oc2C)C1 (centres undefined),-2%,-20%,21µM*,13µM*,-2%,-3%
Cc1cc(Cl)ccc1NC(=O)CCC(=O)N/N=C/c1cc([N+](=O)[O-])ccc1O,-3%,-20%,6.5µM*,8.2µM*,-18%,-22%
Cc1cccc(CCNC(=O)CCc2c(C)nc3c(-c4ccc(F)cc4)c(C)nn3c2C)c1,-12%,-17%,?,9.2µM*,·,·

# Screens (PubChem)
